Results taken from PubChem BioAssay AID623868 (Vanderbilt High Throughput Screening Facility, 2012).
Hit rate of the full screen: of about 2,100 compounds, about 760 (36%) were called active. A selection follows. A number with no mark means an inactive call.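 The calls were made as follows: active = thallium-flux fluorescence traces judged by eye to show enhanced or reduced glutamate response, manual score 1 or -1, so both directions (some results past the limit were not filed as active); inactive = the rest, including fluorescent or raised-baseline compounds.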

Assay: non-GIRK thallium flux modulation in mGlu8 cells, confirmation, counter-screen for GIRK activator project, cell-based, HEK-293 rmGlu8, no GIRK (AID 623868);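 also: extra codes mark interference with 3 for fluorescent and 4 for baseline rise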
Conditions: thallium flux fluorescence, at 10 µM, actives lie on both sides, codes: 1 enhancer, -1 blocker, 0 none, thallium stimulus containing EC20 glutamate

Row | Compound | manual score
1 | COc1ccccc1NC(=O)COc1ccc(Br)cc1CO | 0
2 | O=C(Nc1cccc(S(=O)(=O)c2cccc(NC(=O)C3CC3)c2)c1)C1CC1 | 0.5
3 | CC(C)NC(=O)/C(=C/c1ccco1)c1ccccc1 | 0
4 | CCCCOC(=S)NC(=O)c1sc2ccccc2c1Cl | 1 (active)
5 | CC1(C)Cc2c(sc3[nH]c(=S)n(Cc4ccco4)c(=O)c23)CO1 | 1 (active)
6 | CC1(C)CC(=O)C2=C(C1)NC(SCC(=O)Nc1ccccc1)=C(C#N)C2c1ccco1 (configuration not stated) | 0.5
7 | CN(CCNC(=O)c1cc2c(=O)n(C)c3ccccc3c2n1C)Cc1ccccc1 | 0
8 | COc1cccc(C(=O)NC(=S)Nc2ccc3c4c(cccc24)CC3)c1 | 1 (active)
9 | O=C(Nc1nc(=O)c2ccccc2s1)c1ccc(F)cc1 | 1 (active)
10 | CCC1(C)Cc2c(sc3c2c(=O)n(C)c2nnc(SCc4ccc5c(c4)OCO5)n32)CO1 (configuration not stated) | 0
11 | Cc1[nH]n2c(=O)cc(C(C)(C)C)nc2c1-c1ccccc1 | 1 (active)
12 | COC(=O)Cn1c(CN2CCc3ccccc3C2)nc2c1c(=O)n(C)c(=O)n2C | 0
13 | CC(C)NC(=O)c1nc2ccccc2s1 | 0
14 | CCOC(=O)c1c(C)[nH]c2c1cc(O)c1ccccc12 | 0
15 | CN1CC=C2C(C#N)=C(N)C(C#N)(C#N)[C@H](c3cccc(Cl)c3)C2C1 (some centres not stated) | 3
16 | CCOC(=O)C1=C(NC(=S)NC(=O)c2ccccc2)c2ccccc2CC1C(C)C (configuration not stated) | 0
17 | COC(=O)C(CC(C)C)NC(=O)c1ccc([N+](=O)[O-])c(C)c1 (configuration not stated) | 0
18 | Cc1cc(C)nc(N2CCCC(C(=O)NCCc3ccc(F)cc3)C2)n1 (configuration not stated) | 0
19 | Oc1c(N=Nc2ccccn2)ccc2ccccc12 | 1 (active)
20 | CN=C1SC(C(=O)O)CC(=O)N1C (configuration not stated) | 0
21 | COc1ccc(Cl)cc1C(=O)CSc1nnnn1C1CCCC1 | 0
22 | O=C(NCc1ccc2c(c1)OCO2)C1CCN(Cc2cnn(-c3ccccc3)c2-n2cccc2)CC1 | 0
23 | O=C(COC(=O)c1cccc(N2C(=O)c3ccccc3C2=O)c1)Nc1ccccc1 | 0

Row | Compound | manual score
24 | CCOC(=O)N1CCN(C(=O)CSc2nc3c(c(=O)n2-c2ccccc2OC)SCC3)CC1 | -1 (active)
25 | O=C(NC(=S)Nc1nc2ccccc2s1)c1cccs1 | 1 (active)
26 | CN1CCN(CC(=O)N2c3ccccc3C(C)(c3ccccc3)CC2(C)C)CC1 (configuration not stated) | 0
27 | CSc1cccc(NC(=O)CN(c2ccc(C)cc2C)S(C)(=O)=O)c1 | 0
28 | Cc1csc(SCC(=O)Nc2nc3ccccc3s2)n1 | 0
29 | Cc1ccc(S(=O)(=O)n2cnc3cc([N+](=O)[O-])ccc32)cc1C | 0
30 | O=C1CC(C(=O)Nc2ccc(Br)cc2)C2(CCCC2)O1 (configuration not stated) | 0
31 | CCCCN1C(=O)c2ccccc2C1C(=O)NC1CCCC1 (configuration not stated) | 0
32 | O=C(N/C(=N\O)c1ccccc1)Nc1ccc(Cl)cc1 | 0
33 | COc1ccc(C(=O)NC(=S)NNC(=O)CCc2ccccc2)cc1 | 1 (active)
34 | COc1ccc(-c2c3c([nH]c(=S)c2C#N)CCC3)cc1 | 1 (active)
35 | CC(C)CC(=O)NC(=S)N(Cc1ccccc1)Cc1ccccc1 | 1 (active)
36 | O=C(Nc1ccc2oc(-c3ccncc3)nc2c1)c1c(F)c(F)c(F)c(F)c1F | 0
37 | C/C(=N/NC(=O)c1cc(Cl)ccc1O)C12CC3CC(CC(C3)C1)C2 | 0
38 | CCCCn1nc(C(=O)N2CCc3ccccc32)c2ccccc2c1=O | 0
39 | COc1ccc(Cn2nnnc2C(c2ccccc2Cl)N2CCN(C3CCCC3)CC2)cc1 (configuration not stated) | 0
40 | Nc1c(-c2ccccc2)cnn1-c1ccc(C(=O)O)cc1 | 0
41 | O=C(Cc1ccccc1)Nc1nc(-c2cccs2)cs1 | 0
42 | CCC1CCCCN1C(=S)NC(=O)c1ccc([N+](=O)[O-])cc1 (configuration not stated) | 1 (active)
43 | CCOC(=O)c1c(C)n(C)c2ccc(O)c(CN3CCC(C)CC3)c12 | 0
44 | CCOC(=O)c1c(NC(=O)CSc2nnc(-c3ccncc3)n2Cc2ccco2)sc(C(C)=O)c1C | -1 (active)
45 | S=C(Nc1cccc(Cl)c1)Nc1cccc2cnccc12 | 0
46 | CC(C)CCNC(=O)C(C)N(C(=O)Cn1nnc(-c2ccc(F)cc2)n1)C1CCCC1 (configuration not stated) | 0

Row | Compound | manual score
47 | CCOC(=O)Cc1csc(NC(=S)NC(=O)c2ccccc2Br)n1 | 1 (active)
48 | CCOc1ccc(-n2c(Cc3cc(=O)[nH]c(=O)[nH]3)nnc2SC(C)C(=O)OC)cc1 (configuration not stated) | 0
49 | CCn1c(SCC(=O)Nc2oc(-c3ccccc3)c(-c3ccccc3)c2C#N)nnc1-c1ccco1 | 0
50 | CCOc1ccccc1N1CCN(S(=O)(=O)c2cccs2)CC1 | 0
51 | COc1ccc(CNCCC(c2ccc(F)cc2)c2ccc(OC)cc2)cc1 (configuration not stated) | 0
52 | O=c1c2ccccc2nc(-c2cccc(Cl)c2)n1O | 1 (active)
53 | c1cc2c(cc1C1=Nn3c(nnc3C3CCCCC3)SC1)OCO2 | -1 (active)
54 | CCOC(=O)CSc1cccc2cccnc12 | 1 (active)
55 | CCOC(=O)C(C(=O)OCC)c1cc(Br)c2noc3c2c1C(=O)c1ccccc1-3 | 3
56 | C=C(C)CNC(=S)N/N=C1\CCCCc2ccccc21 | 0
57 | O=C(NCCCCNC(=O)c1cccnc1)c1cccnc1 | 0
58 | COC(=O)[C@H]1CCCN1C(=O)Nc1cccc(Oc2c(F)c(F)c(F)c(F)c2F)c1 | 0
59 | CC(Nc1nc(N2CCCC2)nc2ccccc12)c1ccccc1 (configuration not stated) | 0
60 | O=C(N/N=C/c1ccccn1)c1ccc(Br)cc1 | 1 (active)
61 | CC(C)n1cc(NC(=O)c2cc(-c3ccccc3)on2)cn1 | 1 (active)
62 | COc1cccc2[nH]c3c(N4CCCC(C)C4)ncnc3c12 (configuration not stated) | 0
63 | CSc1nc(N2CCOCC2)c2c(c1C#N)CC(C)(C)OC2 | 0
64 | O=C1CC(N2CCN(c3nc4ccccc4s3)CC2)C(=O)N1c1ccc(F)cc1 (configuration not stated) | 0
65 | O=C(CSCCO)Nc1ccccc1 | 0
66 | Cc1cc(C(=O)CSc2n[nH]c(N)n2)c(C)n1-c1cc(F)ccc1F | 0
67 | COc1ccc2c(-c3ccccc3)cc(SCC(=O)N(C)C3CCS(=O)(=O)C3)nc2c1 (configuration not stated) | 1 (active)
